Data on 13 compounds can be found in the supplement of paper PMC7801607.

The structures appear in SMILES notation.

For the assay, the system named is Plasmodium berghei ANKA liver stage in HepG2-A16-CD81. The experiment in a line: % inhibition of liver stage parasite viability (luciferase); higher = more inhibition. As to conditions: 5 µM; 48 h. The method, then:
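Single-concentration screen of the MMV Pandemic Response Box. P. falciparum NF54 asexual blood stages: pLDH assay, 72 h at 37 °C, 2 and 20 µM, n=2. Stage IV/V gametocytes (NF54): luciferase reporter (NF54-Pfs16-GFP-Luc, 48 h), ATP bioluminescence (24 h) and PrestoBlue (48 h) at 1 and 5 µM, n=1. P. berghei liver stage (luciferase in HepG2-A16-CD81, 48 h post infection) at 5 µM, n=4. All normalised to DMSO and kill controls as % inhibition.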
As for `COc1ccccc1CN[C@H]1C2CCN(CC2)[C@H]1C(c1ccccc1)c1ccccc1`, the “% inhibition of liver stage parasite viability” value (“% inhibition” for short) came to 17.8%. For `COc1cc(C(C)(C)CCCC(C)C)cc(OC)c1OC`, the “% inhibition” value came out at 21%. For the compound `Nc1c(C(=O)NCc2ccco2)c2nc3ccccc3nc2n1CCN1CCCCC1`, the “% inhibition” value was 28.4%.

In the case of `NC1(C(=O)O)CCP(=O)(O)CC1` (stereo not drawn), the “% inhibition” value was determined as 19.9%. Under `CN1C(=O)C(c2ccccc2)C(=O)N(c2ccccc2)c2cc(C(F)(F)F)ccc21` (stereo not drawn) stands 7.89%; under `O=C(NC12CC3CC(CC(C3)C1)C2)c1cc2ccccc2[nH]1`, 11.7%; under `COC(=O)Nc1nc2ccccc2[nH]1`, 30.8%. Next, `C[C@@]1(O)[C@H](O)[C@@H](CO)O[C@H]1n1ccc2c(N)ncnc21`: 12.7%; `C[C@H]1CC[C@]2(NC1)O[C@H]1C[C@H]3[C@@H]4CC[C@H]5C[C@@H](O)CC[C@]5(C)[C@H]4CC[C@]3(C)[C@H]1[C@@H]2C`: 32%. As for `C[N+]1(C)CCCC(OC(=O)C(O)(c2ccccc2)c2ccccc2)C1` (stereo not drawn), the “% inhibition” value came out at 34%. Consider `CCCCc1ccc(C(=O)O)nc1`, for which the “% inhibition” value came to 19.3%. For the compound `CC(C)Oc1cccc(NC(=O)c2ccccc2C(F)(F)F)c1`, the “% inhibition” value turned out to be 23.7%. For `CCN1CCN(Cc2nc3ccc([N+](=O)[O-])cc3c(=O)n2-c2ccccc2F)CC1`, the “% inhibition” value came out at 14.3%.
